High-throughput results as filed in PubChem.
NadD block: inhibitors of Staphylococcus aureus NadD; purified NadD enzyme, colorimetric absorbance read-out; inhibition, % at 20 µM; hit rate 0.78% among 360,000; in the data active = inhibition above about 26%
esBAF inh: blocks esBAF chromatin remodeling in mouse ES cells. Bmi1-luciferase knock-in reporter, 24 h; 100% = twice the neutral-well signal. reporter increase, % at 12.5 µM. hit rate 2% among 350,000; in the data active = activation above about 40%; inconclusive = no clear call, values can overlap the other calls;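 also: 0% = median of the plate's neutral control wells and 100% = double that signal; a rise in the Bmi1 reporter signal indicates esBAF inhibition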
SMARCA2 act: increases SMARCA2 function in MMTV reporter cells. activation, % at 9.1 µM. hit rate 1% among 370,000. MG213 cells, MMTV-luciferase reporter, dexamethasone, overnight; in the data active = activation above about 7.8%;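 also: 0% = vehicle wells and 100% = reference activator wells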
Vif inh: inhibitors of HIV Vif; HEK293T cells, Vif self-association by quenched fluorescence, imaging, 24 h; inhibition, % at 7.49 µM; hit rate 0.35% among 340,000; AID 602346; in the data active = inhibition above about 50%, passing the limit was not always enough; inconclusive = no clear call, values can overlap the other calls; inactive = below about 31%
GRIN3A LBD mod: modulates the human NR3A ligand-binding domain. NR3A LBD differential scanning fluorimetry, Tm shift; 0% = protein alone, 100% = glycine-bound protein. Tm shift relative to glycine control, % at 25 µM. hit rate 2.5% among 340,000. AID 1259313;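 active = melting temperature shift of at least 10% of the positive control shift, at one fixed dose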
SKN-1 block: inhibitors of C. elegans SKN-1. inhibition, % at 21.8 µM. hit rate 0.49% among 360,000. C. elegans VP596 Pgst-4::GFP/RFP ratio, acrylamide-induced, 24 h;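 active = interference check ratio from 0.5 to 1.5 plus GFP to RFP signal ratio inhibition reaching or exceeding a fixed threshold, cut at about 30% in these data, passing the limit was not always enough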
SMARCA2 act conf: SMARCA2 activation, confirmation screen. shares compounds with SMARCA2 act. MG213 cells, MMTV-luciferase with dexamethasone, luminescence, overnight; MG213 cells expressing E1A, Rb sequestered; DMSO wells 0%, reference activator 100%. activation, % at 9.1 µM. hit rate 30% among 3,500. AID 652260;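 active = activation above its plate's cutoff, the mean activation of tested wells plus 3 SD, cut at about 7.9% in these data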
GAL4-VP16 Luc: GAL4-VP16 reporter activation counter-screen; HEK293 GAL4-VP16 pG5luc reporter, luciferase luminescence; scaled: DMSO wells 0%, SAHA wells 100%; shares compounds with SMARCA2 act; AID 686939; activation, % at 9.1 µM; hit rate 41% among 3,500;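 active = activation above the solvent-only control well mean plus 3 SD, averaged across control plates, cut at about 5.2% in these data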
* marks the source's active call; other numbers are inactive results; u = inconclusive; x = no result given; + = active, no number. Sampled rows, rich in hits. Any-hit rate of the full collection: about 5.2%.

SMILES	NadD block	esBAF inh	SMARCA2 act	Vif inh	GRIN3A LBD mod	SKN-1 block	SMARCA2 act conf	GAL4-VP16 Luc
c1ccc(CSc2ccc(-c3ccco3)nn2)cc1	5.2	x	10.2*	16.3	1.9	36.1*	8.3*	8.5*
CO[C@H]1CN(C)C(=O)c2ccc(NS(=O)(=O)c3ccc(C)cc3)cc2OC[C@@H](C)N(Cc2nccs2)C[C@H]1C	x	4.7	x	x	x	x	x	x
CCCC(=O)N1CCCC(c2nc(-c3cccs3)no2)C1 (centres undefined)	3.1	u	-0.4	x	6.9	5.3	x	x
Cc1ccc(Cl)cc1NC(=O)COC(=O)c1ccccc1O	-3.9	x	-1.9	1.2	1.1	2.9	x	x
O=C(CCc1nnc(CCCc2ccccc2)o1)NCCCC1CCCC1	-0.7	x	9.7*	-1.7	0.9	14.0	5.0	6.5*
Oc1ccc(Cl)cc1N=Cc1sc2ccccc2c1Cl	0.8	x	1.4	-2.4	-0.1	12.2	x	x
COc1ccc(/C(O)=C2/C(=O)C(=O)N(c3ccccn3)C2c2ccc(F)cc2)cc1 (centres undefined)	5.6	22.8	11.3*	-17.2	0.3	14.5	1.0	2.1
COc1ccc(C(=O)N=c2sc3c(C)ccc(OC)c3n2C)cc1	-2.5	7.1	9.2*	6.9	-7.4	11.8	7.2	9.8*
COc1cc(C)c(Cl)cc1S(=O)(=O)NCc1ccco1	0.4	3.4	-1.9	11.6	3.4	1.7	x	x
O=c1c(=NNc2ccccc2Cl)c(=O)c2ccccc12	0.9	-13.6	8.4*	u	0.8	10.0	0.3	4.7
CCc1ccc(-c2nc(NC(=O)c3ccc(OCC(=O)Nc4ccc(F)cc4)c(OC)c3)sc2C)cc1	19.8	1.2	-2.7	11.6	1.9	0.7	x	x
C[C@@H]1CN([C@@H](C)CO)C(=O)c2cc(-c3cccc(C#N)c3)cnc2O[C@@H]1CN(C)Cc1ccncc1	x	2.0	x	x	x	x	x	x
C[C@@H]1CCCCO[C@@H](CN(C)Cc2ccc3c(c2)OCO3)[C@@H](C)CN([C@@H](C)CO)C(=O)c2cc(NS(=O)(=O)c3ccc(F)cc3)ccc2O1	x	1.2	x	x	x	x	x	x
Cc1ccc(S(=O)(=O)N[C@@H]2C=C[C@@H](CC(=O)NCCCN(C)C)O[C@H]2CO)cc1	x	0.1	x	x	x	x	x	x
COCC(=O)Nc1ccc2c(c1)OC[C@@H](C)N(Cc1ccccc1OC)C[C@@H](C)[C@@H](OC)CN(C)C2=O	x	-4.0	x	x	x	x	x	x
COCC(=O)Nc1ccc2c(c1)C(=O)N(C)[C@@H]1CC[C@@H](CC(=O)NCC3CC3)O[C@H]1CO2	x	-3.6	x	x	x	x	x	x
CN(CC1CCCN(CCc2cccc(C(F)(F)F)c2)C1)C(=O)c1ccco1 (centres undefined)	-2.5	4.4	11.3*	7.7	-3.1	-11.7	-5.0	0.0
Cc1ccc(NC(=O)/C=C/c2ccc3c(c2)OCO3)nc1	-2.0	x	9.3*	10.3	-7.5	7.5	11.9*	6.6*
COc1ccccc1/C=N/NC(=O)C(=O)N1CCN(c2ccccc2OC)CC1	2.0	x	10.1*	1.1	3.4	-11.0	-1.1	-0.6
O=C(Nc1ccccn1)C(=O)Nc1ccccn1	-3.7	x	10.7*	21.5	-3.5	2.5	6.1	8.5*
CC(C)c1ccc(C2N3CC4([N+](=O)[O-])CN2CC([N+](=O)[O-])(C3)C4(C)C)cc1 (centres undefined)	6.3	x	13.0*	-3.8	4.5	6.8	0.3	0.5
CCOc1ccc(C(=O)Nc2ccc3nc(N4CCN(CC)CC4)cc(C)c3c2)cc1	-6.4	-64.5	-1.6	-6.0	-9.1	12.6	x	x
Cc1ccc(-c2nc(C)c(C(=O)O)s2)cc1	-3.7	x	10.9*	2.6	-1.4	8.3	9.5*	7.4*
CC(Cc1cnccn1)NC(=O)c1cc(COc2ccc(F)cc2F)on1 (centres undefined)	1.5	-6.2	1.8	8.8	0.1	7.6	x	x
COc1ccc(NS(=O)(=O)c2ccc(NC(=S)NC(=O)c3cccc(F)c3)cc2)nn1	0.0	x	8.2*	-4.4	-0.1	1.0	0.1	0.3
CCN1CCN(c2ccc(NC(=O)c3cccc(F)c3)cc2Cl)CC1	-14.3	33.3	14.0*	-5.5	-6.5	1.8	9.1*	5.8*
